Screens: PubChem, National Center for Advancing Translational Sciences (NCATS)
Pf growth 96h: inhibits malaria parasite growth, 96 h. P. falciparum luciferase reporter growth, 96 h. Potency, µM (highest dose often 28.7 µM), for the others: top-dose activity change, negative = inhibition, most hits filed as inhibitors. 320,000 compounds, 6.9% hits. AID 504834; note: % is set by controls: 0 for no effect and ±100 for the full control effect
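Two-generation exposure (96 h) targets delayed-death phenotype. Reporter parasites carrying integrated firefly luciferase, in red cells at 2% hematocrit and 0.05% parasitemia final, kept at 37 C, 5% CO2; luminescence loss indicates inhibition.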
AmpC inh detg: blocks E. coli AmpC beta-lactamase in detergent assay; 370,000 compounds, 0.041% hits; AmpC hydrolysis of nitrocefin, absorbance 480 nm, 0.01% Triton; Potency, µM (titrated, usually from 114 µM), for the others: at the top dose activity change, negative = inhibition, most hits filed as inhibitors; AID 485294; P00811;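 note: 0% = no-compound wells and -100% = no-enzyme wells; nearly all actives have a fitted effect of over 25% in size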
Target sequence (P00811 whole entry, looked up): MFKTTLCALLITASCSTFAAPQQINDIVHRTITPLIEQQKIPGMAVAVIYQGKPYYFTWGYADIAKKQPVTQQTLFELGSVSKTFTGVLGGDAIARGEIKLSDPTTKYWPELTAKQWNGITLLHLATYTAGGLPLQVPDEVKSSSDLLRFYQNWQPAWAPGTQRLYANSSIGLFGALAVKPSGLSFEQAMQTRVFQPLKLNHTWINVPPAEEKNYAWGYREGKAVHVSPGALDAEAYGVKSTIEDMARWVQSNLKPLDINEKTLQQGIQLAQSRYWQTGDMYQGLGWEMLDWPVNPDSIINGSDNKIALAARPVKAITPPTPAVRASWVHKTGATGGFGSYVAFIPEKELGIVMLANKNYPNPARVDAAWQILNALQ
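20 mM phosphate pH 7.0 + 0.01% (detergent screen) or 0.0001% Triton X-100; 5.3 nM AmpC reagent; cpd preinc 15 min RT; nitrocefin (800 uM stock) to start; A480 q20 s × 4 min; Activity was normalised to no-enzyme and no-compound control wells.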
AmpC no deterg: inhibitors of E. coli AmpC beta-lactamase without detergent | P00811 | AmpC nitrocefin hydrolysis, absorbance 480 nm, 0.0001% Triton | Potency, µM (highest dose often 57.1 µM), for the others: at the top dose activity change, negative = inhibition, hits mostly inhibitors | 330,000 compounds, 0.52% hits | AID 485341;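 note: plate controls were no compound for no effect and no enzyme for full effect; nearly all actives have a fitted effect of over 20% in size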
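AmpC (5.3 nM in the dispensed reagent) in 20 mM phosphate pH 7.0 with 0.01% (detergent screen) or 0.0001% Triton X-100 was preincubated with compounds for 15 min at room temperature. Nitrocefin was then added from an 800 uM solution, and hydrolysis was followed at 480 nm.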
Pf growth 48h: inhibits P. falciparum growth in the first generation, 48 h | AID 504832 | P. falciparum luciferase growth in erythrocytes, 48 h | Potency, µM (top dose mostly 28.7 µM), without a hit: at the top dose activity change, negative = inhibition, actives largely listed as inhibitors | 310,000 compounds, 5.9% hits; note: % is set by controls: 0 for no effect and ±100 for the full control effect
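Read-out is firefly luciferase luminescence from an integrated reporter in P. falciparum, so falling signal marks reduced parasite growth. Infected erythrocytes were at 2% hematocrit and 0.1% parasitemia (final) in Albumax-supplemented RPMI 1640.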
SARS PLP yeast: inhibitors of SARS-CoV papain-like protease in yeast | S. cerevisiae expressing SARS-CoV PLpro, growth rescue | Potency, µM (series often up to 32.9 µM), without a hit: top-dose activity, positive = growth rescue, usual class: activators | 330,000 compounds, 0.19% hits; calls by dose curve; note: 0% is about no effect; nearly all actives have a fitted effect of over 55% in size
Sm TGR inh: S. mansoni TGR enzyme inhibition | Q962Y6 | purified TGR, DTNB reduction, TNB absorbance 405 nm | Potency, µM (doses to about 114 µM), for inactives: top-dose activity change, negative = inhibition, actives largely listed as inhibitors | 360,000 compounds, 3% hits | AID 485364; note: % is set by controls: 0 for no effect and ±100 for the full control effect; nearly all actives have a fitted effect of over 60% in size
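Kinetic colorimetric format: TGR-catalysed, NADPH-driven DTNB reduction monitored via TNB absorbance. Enzyme dispensed at 20 nM; compound exposure 15 min at room temperature before reaction start.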
An asterisk follows results filed as active; ? = inconclusive; . = not tested or not shown. Most compounds without a hit are left out; they make up all but 12% or so of the library. Unless noted, calls come from the whole dose curve; as a rule, active = well fitted curve in the direction sought with a large enough effect; inconclusive = small, poorly fitted or top-dose-only effect, or another doubt; inactive = no such curve, though single readings can be large; an effect the other way counts as inactive or inconclusive. Potency is the fitted concentration of half-maximal effect.

SMILES	Pf growth 96h	AmpC inh detg	AmpC no deterg	Pf growth 48h	SARS PLP yeast	Sm TGR inh
O=C(O)/C=C/c1cn(-c2ccccc2)nc1-c1cc2ccccc2oc1=O	29%	2%	-19%	25%	2%	-11%
COc1cc(OC)c(C2CC(=O)N3CN(c4ccccc4)CSC3=C2C#N)cc1OC (centres undefined)	?	-10%	-6%	37%	7%	10µM*
Cn1c(C(=O)NCc2ccccc2Cl)cc2sc(Cl)cc21	.	18%	.	.	.	7%
CCSc1nc2c([nH]c3ccccc32)c(=O)n1C	-22%	?	-24%	.	18%	?
CCN1C(=O)[C@H]2[C@@H](c3ccc(-c4cccc(Cl)c4)c(OC)c3)N[C@@](C)(C(=O)OC)[C@H]2C1=O	1.2µM*	-5%	155%	2.1µM*	2%	?
CCOC(=O)c1noc2nc(C)n(CC(=O)Nc3ccc(OC)c(Cl)c3)c(=O)c12	.	21%	.	.	.	2%
O=C1CC2(CCN(C(=O)c3cccc([N+](=O)[O-])c3)CC2)Oc2ccccc21	-2%	-9%	33%	-15%	10%	-4%
NC(=O)C1CCN(CCC(=O)Nc2ccc3c(c2)CCC3)CC1	26%	6%	-11%	21%	-19%	-17%
CC(=O)c1cccc(CN2CCCC(C(=O)c3ccc4c(c3)OCO4)C2)c1 (centres undefined)	?	-7%	8%	?	1%	4%
O=C(CSc1nc2ccccc2c(=O)n1-c1ccc(F)cc1)Nc1ccc(Cl)c(S(=O)(=O)N2CCOCC2)c1	5.9µM*	?	-13%	9.3µM*	-5%	-16%
Cc1ccc(NC(=O)c2cc(N3C(=O)C=CC3=O)ccc2Cl)cc1C	-14%	-3%	-51%	8%	-99%	0.79µM*
CCCCCn1c(CCCNC(=O)c2ccc(Cl)cc2)nc2ccccc21	.	-1%	.	.	.	8%
Oc1sc(C=Nc2ccc(F)cc2)c2ccccc12	3.3µM*	-1%	-33%	4.7µM*	3%	17%
CC1(c2nnc(-c3ccccc3)o2)CC(c2cccc(Cl)c2)=NO1 (centres undefined)	70%	-3%	35%	45%	-6%	1%
CC(=O)c1ccc(OCC(O)CNCc2ccc3c(c2)OCO3)cc1 (centres undefined)	-27%	-2%	-30%	2.6µM*	-2%	-16%
O=C(Nc1ccccc1-c1nc2ccccc2s1)c1ccc(F)cc1	.	2%	.	.	.	10%
Fc1cccc(NC(=S)NC2CCCCCCC2)c1	80%	3%	13µM*	?	-14%	-5%
Cc1cc(C)c(S(=O)(=O)NCCc2sc3nc(-c4ccc(F)cc4)nn3c2C)c(C)c1	.	4%	.	.	.	0%
Cc1cc(C)c2c(C)c(C(=O)N3CCC(c4nc5ccccc5s4)CC3)oc2c1	.	24%	.	.	.	?
Cc1c(N2C(=O)CS/C2=N\N=C\c2ccc(Cl)cc2)c(=O)n(-c2ccccc2)n1C	44%	2%	54%	20%	0%	-24%
NC1=NC[C@@H](Cc2ccc(O)cc2)N1CCc1cc(C(F)(F)F)cc(C(F)(F)F)c1	3.3µM*	1%	12%	5.9µM*	-1%	12%
COc1ccc(/C=N/NC(=S)Nc2ccccc2)cc1COc1ccc(F)cc1	?	-5%	?	10µM*	-3%	-2%
Cc1ccc(N(C)S(=O)(=O)c2cccc(C(=O)Nc3nc4ccccc4[nH]3)c2)cc1	?	-14%	-23%	12µM*	-9%	-7%
CC1CCCN(S(=O)(=O)c2ccc(NC(=O)C3CCN(C(=O)C(C)(C)C)CC3)cc2)C1 (centres undefined)	6.6µM*	2%	91%	5.2µM*	-20%	-16%
COc1cc(CN2CCN(c3cccc(C)c3C)CC2)cc(OC)c1O	11%	-10%	7%	-19%	1%	32µM*
SMILES	Pf growth 96h	AmpC inh detg	AmpC no deterg	Pf growth 48h	SARS PLP yeast	Sm TGR inh
CCN(CC(=O)Nc1ccccc1OC)C(=O)c1ccc(NC(=O)c2cccs2)cc1	?	-1%	-42%	7.4µM*	-1%	0%
O=C(Nc1ccc([N+](=O)[O-])cn1)c1cc(-c2cccc(Cl)c2)nc2ccccc12	-21%	-10%	-27%	2.1µM*	7%	1%
COc1cccc(CNC(=O)C2CCN(C(=O)N3CCOc4ccc(Cl)cc43)CC2)c1OC	.	-6%	.	.	.	-17%
Cc1cc(C)c2nc(-c3cccc(Cl)c3)c(C)c(C(=O)N3CCOCC3)c2c1	?	0%	230%	12µM*	-23%	-10%
CCOC(=O)c1c(C)oc2nc(C)nc(NCCc3ccc(OCC)c(OCC)c3)c12	.	5%	.	.	.	-12%
CC(=O)N1CCCc2ccc(NC(=O)c3ccc(C(F)(F)F)cc3)cc21	.	-2%	.	.	.	-8%
O=C(Nc1ccc(Br)c(Cl)c1)C1CC1	18%	1%	2.2µM*	10%	-20%	6%
CC(Oc1ccccc1)C(=O)N/N=C/c1ccccn1 (centres undefined)	?	0%	-15%	-8%	-2%	-3%
Cc1ccc(NC(=O)c2cc(-n3cnnc3)ccc2Cl)cc1	3%	-10%	-22%	-12%	-13%	-3%
CC(C)=NOc1nc(N2CCOCC2)nc(N2CCOCC2)n1	0%	2%	-13%	37%	-1%	3%
O=C(CNCC1CCCO1)Nc1ccc([N+](=O)[O-])cc1C(=O)Nc1ccccc1F (centres undefined)	5.9µM*	1%	-11%	?	4%	-2%
O=C(NC1CCCCC1)C(c1ccccc1)N(Cc1ccc2c(c1)OCO2)C(=O)c1cnsn1 (centres undefined)	-61%	0%	-15%	9.3µM*	-4%	-16%
COC/C=C/C1=CC2=CC(=O)C(C)(OC(=O)c3cnc4ccccc4n3)C(=O)C2=CN1c1ccccc1 (centres undefined)	?	-11%	56%	?	0%	22µM*
Cc1nn2c(=O)cc(COC(=O)c3ccco3)nc2s1	.	-2%	.	.	.	-1%
O=C(O)c1cccc(NC(=S)NC(=O)c2ccc3ccccc3c2)c1	?	1%	-32%	190%	2%	25µM*
CC(=O)N(CCC(c1ccccc1)c1ccco1)Cc1cccs1 (centres undefined)	1%	-1%	-10%	48%	0%	11µM*
CN1CCN(C(=O)C2=C[C@@H](c3ccccc3)C[C@@H](OCc3ccc(CO)cc3)O2)CC1	-1%	8%	55%	-22%	0%	40µM*
